This is an account of results in PMC5540273 (PLoS ONE, 2017).
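Note: KINOMEscan kinase panel screen.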

This experiment concerns KIT. Conditions: concentration: 1 μM, replicates: in singlicate; n = 1.
Take `COc1cc2ncnc(Nc3ccc(OCc4ccccc4Br)c(Cl)c3)c2cc1OC.Cl` [GI261590]: the “%Inh” value amounted to 3%.
Next, `CSc1nn2c(=O)cc(N3CCOCC3)nc2n1Cc1cccc(Cl)c1Cl` [GSK2347225]: 23%.
In the case of `Fc1cccc(COc2ccc(Nc3ncnc4sc(-c5ccc[nH]5)cc34)cc2Cl)c1` [GW707818], the “%Inh” value came to 16%.
Regarding `Cl.O=S(=O)(c1cccc(F)c1)c1ccc(Nc2ncnc3cc(Br)sc23)cc1Cl` [GSK306886], the “%Inh” value is 34%.
As for `CN1c2ccc(-c3ccc(C(=O)NCCO)cc3)cc2-c2[nH]ncc2S1(=O)=O`, the “%Inh” value worked out at 17%.
Regarding `Nc1nc(-c2ccc3c(N)n[nH]c3c2)cc(N2CCCCC2)n1` [GSK2228768], the “%Inh” value is 5%.
In the case of `Cn1ccc2ncnc(Oc3ccc(NC(=O)Nc4cccnc4)c(Cl)c3)c21`, the “%Inh” value came to 98.7%.
Turning to `Clc1cc(Nc2ncnc3cc[nH]c23)ccc1OCc1ccccn1`, the “%Inh” value is recorded as 38%.
The figure for `Cl.Cl.c1ccc(-c2cc3ccncc3cc2OC2CCNCC2)cc1` [GSK1122999] is 18%; for `Fc1ccc(Nc2nccc(-c3c(-c4ccc(Cl)cc4)nn4ncccc34)n2)cc1F` [GW829058] it is 38%; for `C[C@H]1CC[C@@H](C(=O)Nc2ccccc2)CN1c1cc(-c2ccc3c(N)n[nH]c3c2)nc(N)n1` [GSK2283293] it is 1%.
For `FC(F)(F)c1cc(Nc2nccc(-c3c(-c4ccc(Cl)cc4)nn4ncccc34)n2)ccc1Cl` [GW829351], the “%Inh” value came to 38%.
For the compound `FC(F)(F)c1ccc(-c2cc(-c3c[nH]nc3-c3ccccn3)ccn2)cc1` [GW599550], the “%Inh” value turned out to be 26%.
